The text below walks through data of PubChem BioAssay (NCATS).

Several values for one entry are separate records, joined by “and”; a condition that tells them apart may be missing. Equal entries are not always repeated. Records with an inconclusive call do not appear. Some compounds were tested as several samples or in several runs, with calls that do not always agree. Activity calls are given as the source filed them. Unless noted, the call rests on the fitted dose curve; in most records, active means well fitted curve in the direction sought with a large enough effect; inconclusive means small, poorly fitted or top-dose-only effect, or another doubt; inactive means no such curve, though single readings can be large; an effect the other way counts as inactive or inconclusive.

The nature of assay [1]: High-throughput drug toxicity screening in the BPDCN cell line Gen2.2 (AID 1224824; call rule not given here;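 further: cells exposed to compounds for 48 h before reading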). As to conditions: Gen2.2 BPDCN cells; at 45.8 µM (top of the series) unless noted. The essentials:
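Gen2.2, 500 cells/well, phenol red-free RPMI/10% FBS/Pen-Strep; 48 h cpd, 37 °C/5% CO2; CTG lum, 15 min RT. Norm: DMSO = 100%, bortezomib 9.2 uM final = 0%.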

The nature of assay [2]: High-throughput drug toxicity screening in the BPDCN cell line Cal-1 (AID 1224825; call rule not given here). As to conditions: Cal-1 BPDCN cell viability, qHTS; at 45.8 µM (top of the series) unless noted. The essentials: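 500 Cal-1 cells/well, RPMI + glutamine + 10% FBS (phenol red-free); cpd added by pin tool; 48 h, 37C, 5% CO2; CTG 15 min RT, lumi read. Normalised: DMSO 100%, bortezomib 9.2 uM 0%.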
(In general: In qHTS, concentration-response curves come from the screen itself.)

Assay [3] in a line: qHTS assay for measurement of the activity of small molecule inhibitors on Zika virus induced Caspase-3 activity in human iPSC derived neural progenitor cells (hNPCs) (AID 1224857). Further: nearly all actives have a fitted effect of over 65% in size. Further: potency means the concentration at half of the fitted maximal effect. In a few lines: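 Quantitative HTS format: human iPSC neural progenitors, 1 h compound pretreatment, ZIKV 2 FFU/cell for 6 h at 37 C. Percent inhibition derived from luminescent caspase-3/7 signal between uninfected and infected controls.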

Assay [4] is described as follows: qHTS assay for measurement of the activity of small molecule inhibitors on Zika virus induced Caspase-3 activity in human astrocytoma cells (AID 1224859). Further: potency means the concentration at half of the fitted maximal effect. The essentials: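 Readout is luminescence from Caspase-Glo 3/7 added after a 6 h ZIKV infection (2 FFU/cell) of compound-pretreated (1 h) SNB-19 cells; data expressed as % inhibition versus uninfected and infected wells.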

Assay [5] in a line: qHTS Screen of the MIPE 4.0 Collection Against Ewings Sarcoma (RDES) (AID 1259252).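 Further: 100% = DMSO-treated cells and 0% = medium-only wells without cells; nearly all actives have a fitted effect of over 35% in size.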 In a few lines: (§1)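 After a 4 h attachment period in RPMI/5% FBS, cells were pin-dosed with test compounds; DMSO served as negative and 9.2 uM bortezomib (final) as positive control. Luminescent CellTiter-Glo signal at 48 h defined viability.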
A short description of assay [6]: qHTS Screen of the MIPE 4.0 Collection Against Ewings Sarcoma (TC71) (AID 1259253). Further: nearly all actives have a fitted effect of over 40% in size. Further: potency means the concentration at half of the fitted maximal effect. The essentials:
as §1

Assay [7] is described as follows: qHTS Screen of the MIPE 4.0 Collection Against Ewings Sarcoma (EW8) (AID 1259255).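 Further: 100% = DMSO-treated cells and 0% = medium-only wells without cells; nearly all actives have a fitted effect of over 35% in size.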 The essentials: as §1
The nature of assay [8]: qHTS Screen of the MIPE 4.0 Collection Against Ewings Sarcoma (TC32) (AID 1259256). Further: nearly all actives have a fitted effect of over 45% in size. Further: potency means the concentration at half of the fitted maximal effect. In a few lines:
as §1

The nature of assay [9]: qHTS assay to identify small molecule inhibitors of chordoma cells - UCH-1 (AID 1259355). Further: on the % scale 0 is the no-effect control and ±100 the full control effect; nearly all actives have a fitted effect of over 55% in size. In a few lines: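 Seed 800 cells per well; incubate overnight at 37 C, 5% CO2. Add test compounds (15 concentrations), then the auranofin–topoisomerase-agent combination. Incubate 48hr, add CellTiter-Glo, wait 30min, read luminescence.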
A short description of assay [10]: qHTS profiling of the MIPE4 collection as inhibitors of Plasmodium falciparum (3D7) proliferation (AID 743344; call rule not given here;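 further: scaled between DMSO vehicle wells and 0.29 µM artemisinin as full inhibition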). As to conditions: P. falciparum 3D7 in erythrocytes, SYBR Green DNA fluorescence, 72 h; at 28.5 µM (top of the series) unless noted. In a few lines:
(§2)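 Erythrocytes infected with P. falciparum (0.3% parasitemia, 2.5% hematocrit) incubated with compounds 72 h at 37 C, 5% CO2. Lysis with saponin/Triton buffer containing SYBR Green I, overnight at room temperature in the dark; DNA fluorescence (485/535 nm) normalised to 0.29 uM artemisinin and DMSO.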

Assay [11] is described as follows: qHTS profiling of the MIPE4 collection as inhibitors of Plasmodium falciparum (DD2) proliferation (AID 743345; call rule not given here). As to conditions: P. falciparum Dd2 in erythrocytes, SYBR Green DNA, 72 h; at 28.5 µM (top of the series) unless noted. The essentials: as §2
Assay [12] can be described thus: qHTS profiling of the MIPE4 collection as inhibitors of Plasmodium falciparum (DD2) proliferation (Rep 2) (AID 743346; call rule not given here). The conditions noted are these: P. falciparum Dd2 in erythrocytes, SYBR Green DNA, 72 h; at 28.5 µM (top of the series) unless noted. In a few lines: as §2
Assay [13] can be described thus: qHTS profiling of the MIPE4 collection as inhibitors of Plasmodium falciparum (HB3) proliferation (AID 743347; call rule not given here;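 further: plate controls were DMSO vehicle wells for no effect and artemisinin wells for full effect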). As to conditions: P. falciparum HB3 in erythrocytes, SYBR Green DNA, 72 h; at 28.5 µM (top of the series) unless noted. In a few lines: as §2
A short description of assay [14]: qHTS assay to identify small molecule inhibitors of chordoma cells - UCH-2 (AID 1259356). Further: on the % scale 0 is the no-effect control and ±100 the full control effect.
Assay [15] is described as follows: qHTS profiling for inhibitors of Plasmodium falciparum (3D7) proliferation (AID 743322; call rule not given here;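 further: infected erythrocytes exposed to compound for 72 h before lysis; 100% = DMSO vehicle wells and 0% = 0.29 µM artemisinin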). As to conditions: P. falciparum 3D7 proliferation; at 28.7 µM (top of the series) unless noted. In a few lines: as §2
The nature of assay [16]: qHTS profiling for inhibitors of Plasmodium falciparum (DD2) proliferation (AID 743323; call rule not given here). As to conditions: lower = more inhibition; at 28.7 µM (top of the series) unless noted. The essentials:
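1536-well qHTS; infected RBCs 0.3% parasitemia/2.5% Hct final; cpd 72 h 37 C 5% CO2; lysis buffer + SYBR Green I, o/n RT dark; FI 485/535; norm. to 0.29 uM artemisinin and DMSO, plate-stack corrected.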

The nature of assay [17]: qHTS profiling for inhibitors of Plasmodium falciparum (HB3) proliferation (AID 743324).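 Further: 100% = DMSO vehicle wells and 0% = artemisinin-treated control wells.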 The conditions noted are these: Plasmodium falciparum HB3 blood-stage proliferation; at 28.7 µM (top of the series) unless noted. The essentials: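 P. falciparum HB3 grown in erythrocytes (0.3% parasitemia, 2.5% hematocrit final) with compound for 72 h at 37 C, 5% CO2. Parasite DNA detected by SYBR Green after saponin/triton lysis overnight; normalized to 0.29 uM artemisinin and DMSO.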

In the case of `O=c1[nH]cnc2[nH]ncc12`, the cell viability, % of control (lower = more cytotoxic) in assay [1] turned out to be 124%. Besides, the viability (% of control) in assay [2] was determined as 101%. The Potency entry in assay [3], in [4], in assay [5], in assay [6], in [7] and in assay [8] was “inactive” each time. Further, the Potency entry in assay [9] is “inactive”.

Molecule `Cc1ccc(N(CC2=NCCN2)c2cccc(O)c2)cc1` came in with a parasite growth, % of DMSO control in [10] of 69.6%. Moreover, the parasite growth remaining, % of DMSO control (lower = more inhibition) in assay [11] was 92.8%. The parasite growth, % of control (lower = inhibition) in assay [12] came to 57%. In assay [13], this molecule gave a growth, % of control of 95.9%. The cell viability, % of control (lower = more cytotoxic) in assay [1] was found to be 80.5%. In assay [2], the viability (% of control) was determined as 22.6%. The Potency result in assay [3], in assay [4], in assay [5], in assay [7] and in [9] was “inactive” each time. Besides, the Potency in assay [6] was 14.8 µM (active); in assay [8], 16.6 µM (active). The call in assay [14] was inactive.

The molecule `O=C1CCC(N2C(=O)c3ccccc3C2=O)C(=O)N1` (stereo not drawn) had a parasite growth, % of DMSO control in assay [10] of 93.4%. Moreover, the parasite growth remaining, % of DMSO control (lower = more inhibition) in assay [11] was determined as 88.8%. Also, the parasite growth, % of control (lower = inhibition) in assay [12] was 142%. This molecule also showed a growth, % of control in assay [13] of 114%. Besides, in assay [1], the cell viability, % of control (lower = more cytotoxic) stood at 167%. Moreover, the viability (% of control) in assay [2] was found to be 95.9%. For the same molecule, the Potency result in assay [3], in assay [4], in assay [5], in [6], in assay [7] and in assay [9] was “inactive” in each case. Besides, the Potency in assay [8] was 0.0037 µM (active). Besides, the result in assay [14] was inactive.

Molecule `CC(C[N+](C)(C)C)OC(N)=O` (stereo not drawn) came in with a parasite growth, % of DMSO control in assay [10] of 102%. For the same molecule, the parasite growth remaining, % of DMSO control (lower = more inhibition) in [11] was found to be 101%. In addition, the parasite growth, % of control (lower = inhibition) in assay [12] worked out at 96.7%. Besides, the cell viability, % of control (lower = more cytotoxic) in assay [1] amounted to 120%. In assay [2], the viability (% of control) turned out to be 120%. For the same molecule, the Potency result in assay [3], in [4], in [5], in assay [6], in [7] and in assay [8] was “inactive” each time. Moreover, the Potency result in [9] is “inactive”. Moreover, the molecule was classed as inactive in assay [14].

`N=c1nc(N2CCCCC2)cc(N)n1O`: in [10], the parasite growth, % of DMSO control is 6.29%. Besides, in [11], the parasite growth remaining, % of DMSO control (lower = more inhibition) stood at 33.6%. The parasite growth, % of control (lower = inhibition) in assay [12] came to 7.66%. Moreover, the growth, % of control in [13] is 3.91%. Further, in assay [1], the cell viability, % of control (lower = more cytotoxic) was found to be 450%. In [2], the viability (% of control) stood at 106%. The Potency result in assay [3], in assay [4], in [5], in assay [6], in assay [7] and in assay [8] was “inactive” throughout. The Potency entry in [9] is “inactive”.

Turning to `CC(c1cc2ccccc2s1)N(O)C(N)=O` (stereo not drawn), the remaining parasite growth % (stronger effect = lower value) in assay [15] stood at 101% [at 57.5 µM]. The activity, percent of control in assay [16] amounted to 101% [at 57.5 µM]. Moreover, the remaining proliferation (% of control), lower = more inhibition in assay [17] stood at 109% [at 57.5 µM]. Also, in assay [10], the parasite growth, % of DMSO control was determined as 94.1%. For the same molecule, the parasite growth remaining, % of DMSO control (lower = more inhibition) in assay [11] was determined as 98.2%. Further, the parasite growth, % of control (lower = inhibition) in [12] stood at 140%. For the same molecule, the growth, % of control in [13] is 101%. Besides, the cell viability, % of control (lower = more cytotoxic) in assay [1] is 150%. In assay [2], the viability (% of control) came to 110%. Moreover, the Potency result in [3], in [4], in [5], in assay [6], in assay [7] and in assay [8] was “inactive” in each case. Also, the Potency entry in assay [9] is “inactive”. For the same molecule, the outcome in assay [14] was inactive.

Turning to `C1COC(NC(C2CC2)C2CC2)=N1`, the parasite growth, % of DMSO control in assay [10] was found to be 72.7%. In [11], the parasite growth remaining, % of DMSO control (lower = more inhibition) came out at 88.7%. In [12], the parasite growth, % of control (lower = inhibition) worked out at 67.2%. The molecule also registered a growth, % of control in assay [13] of 82.6%. The cell viability, % of control (lower = more cytotoxic) in assay [1] worked out at 33.1%. For the same molecule, in [2], the viability (% of control) was found to be 53.6%. For the same molecule, the Potency result in [3], in assay [4], in assay [5], in [6], in [7] and in [8] was “inactive” each time. For the same molecule, in assay [9], the Potency entry was “inactive”. The molecule was called inactive in assay [14].

For `Cc1[nH]c(=O)c(C#N)cc1-c1ccc2nccn2c1`, the remaining parasite growth % (stronger effect = lower value) in assay [15] worked out at 105%. Moreover, in [10], the parasite growth, % of DMSO control amounted to 50.3%. In addition, the parasite growth remaining, % of DMSO control (lower = more inhibition) in assay [11] came to 93.1%. Moreover, in [12], the parasite growth, % of control (lower = inhibition) was 113%. In addition, in assay [1], the cell viability, % of control (lower = more cytotoxic) came out at 220%. The viability (% of control) in [2] came out at 95.5%. Further, the Potency result in assay [3] was “inactive and 7.43 µM (active)”; in assay [4], “inactive and 4.69 µM (active)”. Moreover, the Potency entry in [5], in assay [6], in assay [7], in [8] and in [9] was “inactive” each time. Further, the molecule was called inactive in [14].
